Compound activity as filed in PubChem.
PNC assembly inh = perinucleolar compartment assembly inhibition; PC3M PTB-GFP, PNC prevalence imaging, 16 h; stronger effect = lower value; activity change (PNC), negative = inhibition, % at 10 µM; 3.1% of 140,000 active; AID 2417;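 active means readout at or below -70, meaning at least 70% loss of cells showing the perinucleolar compartment, a nuclear body marking cancer cells; inconclusive means readout between -30 and a set limit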;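 further: plate controls were DMSO wells for no effect and camptothecin positive control wells for full effect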
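PC3M cells stably expressing PTB-GFP, 750–1000 cells/well, treated 16 h at 37 °C with compound (23 nl of library stock), in duplicate. After paraformaldehyde fixation and Hoechst stain, imaged at 20x; PNC prevalence scored by image analysis.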
ALDH1A1 inh = ALDH1A1 (human) enzyme inhibition | P00352 | Purified ALDH1A1, NADH fluorescence, propionaldehyde substrate | Potency, µM (top dose mostly 75.3 µM), for inactives: top-dose activity, negative = inhibition, most hits filed as inhibitors | 7.3% of 220,000 active;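 further: potency means the concentration at half of the fitted maximal effect; plate controls were no enzyme wells and a reference inhibitor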
HPGD inh = blocks human HPGD enzyme activity; P15428; purified HPGD, NADH fluorescence kinetic, PGE2 substrate; Potency, µM, without a hit: at the highest dose activity change, negative = inhibition, actives largely listed as inhibitors; 4.3% of 150,000 active; further: potency means the concentration at half of the fitted maximal effect
Target sequence (P15428 whole entry, looked up): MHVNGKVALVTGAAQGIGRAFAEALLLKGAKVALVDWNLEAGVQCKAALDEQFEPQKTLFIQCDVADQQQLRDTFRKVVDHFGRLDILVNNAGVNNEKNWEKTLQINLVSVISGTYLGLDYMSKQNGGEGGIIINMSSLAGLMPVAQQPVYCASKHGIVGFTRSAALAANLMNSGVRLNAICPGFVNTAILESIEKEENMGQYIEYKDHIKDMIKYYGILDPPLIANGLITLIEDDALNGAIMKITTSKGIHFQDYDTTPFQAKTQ
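NADH formation kinetics: reaction with 30 uM PGE2 and 1 mM NAD+ (final), 20 nM enzyme, Tris-HCl pH 8 with Tween 20, after 15 min compound preincubation at room temperature. Fluorescence change, last versus first of five reads.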
* hit, by the source's call; [ ] = another dose, or the depositor's remark. Shown are actives, neighbours in structure and some others; about 11% of the full set was active somewhere. Unless noted, the call rests on the fitted dose curve; in most records, active means well fitted inhibition curve with a large enough effect (not every such curve was filed as active); inconclusive means small, poorly fitted or top-dose-only effect, or another doubt; inactive means no such curve, though single readings can be large or run the other way. Unless noted, on the % scale 0 is the no-effect control and ±100 the full control effect.

Results for CC=C(C)C(=O)O[C@H]1C(C)=C2[C@@H]3OC(=O)[C@@](C)(O)[C@@]3(O)[C@@H](OC(=O)CCC)C[C@](C)(OC(C)=O)[C@@H]2[C@@H]1OC(=O)CCCCCCC ?
ALDH1A1 inh: -7%

What do the screens show for `Cc1c(C=O)c2ccccc2n1Cc1cccc(F)c1`?
PNC assembly inh: inconclusive; ALDH1A1 inh: -12%; HPGD inh: -11%

Results for O=C1CCCN1c1ccc(S(=O)(=O)O)cc1 (tested in a mixture with another compound) ?
PNC assembly inh: 19; ALDH1A1 inh: 6%; HPGD inh: 0%

How did CN1CCC23CCCC[C@H]2C1Cc1ccc(O)cc13 (some centres not stated) do in these assays?
ALDH1A1 inh: 2%; HPGD inh: -16%

What do the screens show for `CC(=O)NC1CC2CCCC(C1)N2C(=O)Nc1ccccc1` (configuration not stated)?
PNC assembly inh: 63; ALDH1A1 inh: 23%; HPGD inh: -7%

What do the screens show for `ClCCCl`?
ALDH1A1 inh: inconclusive; HPGD inh: -1%

How did CC1C(=O)OC2C1CC[C@@]1(C)C=CC(=O)[C@@]3(C)O[C@@]213 (some centres not stated) do in these assays?
ALDH1A1 inh: 4%; HPGD inh: 3%

What do the screens show for `O=C(O)Cc1ccc([N+](=O)[O-])cc1[N+](=O)[O-]`?
ALDH1A1 inh: -6%[13.5 µM]; HPGD inh: -3%

What do the screens show for `CCN1CCN(Cc2cccc(Oc3ccccc3)c2)CC1`?
PNC assembly inh: -6; ALDH1A1 inh: inconclusive; HPGD inh: -4%

Results for Cc1cc(CN(C)C)c(OC(=O)N(C)C)cc1C ?
PNC assembly inh: -122*; ALDH1A1 inh: 6%

What do the screens show for `CN1C(=O)C(=CN2CCN(C(=O)c3ccco3)CC2)C(=O)N(C)C1=S`?
PNC assembly inh: -7; ALDH1A1 inh: -6%; HPGD inh: -19%

What do the screens show for `O=C(O)c1nn(Cc2ccc(Cl)c(Cl)c2)c2ccccc12`?
ALDH1A1 inh: 6%; HPGD inh: -12%

What do the screens show for `c1nc[nH]n1`?
ALDH1A1 inh: 1%; HPGD inh: 1%

How did COc1ccc(CCn2c(O)c(C=NCc3ccc4c(c3)OCO4)c(=O)[nH]c2=O)cc1OC do in these assays?
PNC assembly inh: 6; ALDH1A1 inh: 5µM*; HPGD inh: -4%

Results for CC12CCC3C(CC=C4CC(O)CCC43C)C1C/C(=C\c1cccc(F)c1)C2=O (configuration not stated) ?
PNC assembly inh: 11; ALDH1A1 inh: 5%

How did CCOP(=S)(OCC)SCn1c(=O)oc2cc(Cl)ccc21 do in these assays?
ALDH1A1 inh: 3%; HPGD inh: inconclusive

What do the screens show for `CCC1(c2ccccc2)C(=O)N(C)C(=O)N(C)C1=O`?
PNC assembly inh: 10; ALDH1A1 inh: 2%; HPGD inh: 5%

Results for NCCCC[C@H](NC(=O)[C@H](Cc1ccccc1)NC(=O)[C@H](CCCN=C(N)N)NC(=O)[C@@H](N)Cc1ccc(O)cc1)C(N)=O ?
ALDH1A1 inh: -3%

Results for Cc1[nH]n(-c2ccccc2)c(=O)c1C(C[N+](=O)[O-])c1ccccc1Cl (configuration not stated) ?
PNC assembly inh: 35; ALDH1A1 inh: inconclusive; HPGD inh: -12%

How did COc1ccc(C(C)=O)cc1CC(C(=O)c1ccc(F)cc1)N(C)C (configuration not stated) do in these assays?
PNC assembly inh: -93*; ALDH1A1 inh: 4%; HPGD inh: -19%

What do the screens show for `COC1C(O)C(C)O[C@@H](OC2CC[C@@]3(C)C4CC[C@]5(C)C(C6=CC(=O)OC6)CC[C@@]5(O)C4CC[C@@H]3C2)C1O` (some centres not stated)?
ALDH1A1 inh: 4%; HPGD inh: -1%

How did CCCCN(Cc1ccccc1)C1CCN(CCc2ccccc2)CC1 do in these assays?
PNC assembly inh: 110; ALDH1A1 inh: -2%; HPGD inh: -2%

What do the screens show for `COc1ccccc1OCC#CCN1CCCCCC1`?
ALDH1A1 inh: 28µM*

How did CC(C)[C@@]1(NC(=O)[C@H]2CC3c4cccc5[nH]cc(c45)C[C@H]3N(C)C2)O[C@@]2(O)C3CCCN3C(=O)[C@@H](Cc3ccccc3)N2C1=O (some centres not stated) do in these assays?
ALDH1A1 inh: -2%

What do the screens show for `CC(C)=C[C@H]1[C@@H](C(=O)OCc2cc3c(cc2Cl)OCO3)C1(C)C`?
ALDH1A1 inh: -13%[13.5 µM]; HPGD inh: -7%

Results for COc1cc2ccccc2c2cc([N+](=O)[O-])oc12 ?
ALDH1A1 inh: -6%[13.5 µM]; HPGD inh: -9%

Results for CCOP(=O)(OCC)C(NC(=O)c1ccc(C)cc1)=C(Cl)Cl ?
PNC assembly inh: 35; ALDH1A1 inh: 19%; HPGD inh: -6%

Results for O=c1[nH]c(=O)n(Cc2ccccc2)c(O)c1C=NCCN1CCNCC1 ?
PNC assembly inh: 8; ALDH1A1 inh: 16µM*; HPGD inh: 22µM*

What do the screens show for `N#CC(c1ccc(Cl)nn1)c1c(F)cccc1Cl` (configuration not stated)?
ALDH1A1 inh: 14µM*

Results for COc1ccc(/C=C2/C(=O)NC(=O)N(c3ccc(C)c(C)c3)C2=O)cc1CN1C(=O)c2ccccc2C1=O ?
PNC assembly inh: -15; ALDH1A1 inh: 7.9µM*; HPGD inh: 10µM*

Results for O=C1CN(C(=O)CN2CCCCC2)C(c2ccccc2)c2cc(Br)ccc2N1 (configuration not stated) ?
PNC assembly inh: -92*; ALDH1A1 inh: -12%; HPGD inh: -6%

What do the screens show for `O=C(NC(=O)c1c(F)cccc1F)Nc1cc(Cl)c(OC(F)(F)C(F)C(F)(F)F)cc1Cl` (configuration not stated)?
ALDH1A1 inh: 5%; HPGD inh: -22%

How did C=CCc1cc(C=C2C(=O)NC(=O)NC2=O)cc(OC)c1OCc1ccc(C(=O)O)cc1 do in these assays?
ALDH1A1 inh: 11µM*

How did OC(O)C(Cl)(Cl)Cl do in these assays?
ALDH1A1 inh: 5%; HPGD inh: -2%

Results for CN1CCN(c2ccc(C=O)cc2)CC1 ?
PNC assembly inh: inconclusive; ALDH1A1 inh: 13µM*; HPGD inh: -5%

What do the screens show for `CN(C)c1ccc(N=Cc2c(O)n(CCC3=CCCCC3)c(=O)[nH]c2=O)cc1`?
PNC assembly inh: 24; ALDH1A1 inh: 4%; HPGD inh: -8%

Results for COc1cc2c(cc1OC)-c1c(OC)c(OC)c(OC)c3ccnc(c13)C2=O ?
PNC assembly inh: -101*; ALDH1A1 inh: 3%; HPGD inh: inconclusive

Results for C/C(=N\NC(N)=S)C12CC3CC(CC(C3)C1)C2 ?
PNC assembly inh: 43; ALDH1A1 inh: inconclusive; HPGD inh: -3%

What do the screens show for `Cc1nc2cc(C(=O)N3CCC4(CC3)OCCO4)ccc2n1-c1ccc(Br)cc1`?
PNC assembly inh: 34; ALDH1A1 inh: inconclusive; HPGD inh: 8.9µM*

What do the screens show for `O=C(c1ccccc1)N1CCC2(CC1)OCCO2`?
ALDH1A1 inh: 2%
